# Data published in PubChem BioAssay.
# A number with no mark means an inactive call. How the calls were made is not given here.
# Tested on: Aerobactin synthetase IucA (Klebsiella pneumoniae, hypervirulent)
# Assay: biochemical IucA inhibition screen of LOPAC library by absorbance (AID 1346212);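 further: 100% = no compound wells and 0% = no enzyme wells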
# Settings: IucA enzyme assay, absorbance (OD) readout; hits give low values;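 tested at 8 µM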
row,Structure (SMILES),remaining activity [%]
1,CN(C)c1ccc(/C=C2\C(=O)Nc3ccccc32)cc1,95.7
2,O=C(O)CNC(=O)C(CS)Cc1ccccc1 (centres undefined),119
3,CC(C)NC[C@@H](O)COc1ccc(CC(N)=O)cc1,117
4,CNC1(C)C2CCC(C2)C1(C)C (centres undefined),96.4
5,COc1cc2nc(N3CCN(C(=O)OCc4ccccc4)[C@H](C(=O)NC(C)(C)C)C3)nc(N)c2cc1OC,91.6
6,Nc1ccc(-c2ccc3ccccc3n2)cc1,107
7,O=C(NCCO)c1ccc2c(c1)nc(Nc1cccc(Cl)c1)c1ccncc12,90
8,O=C(N[C@@H](Cc1ccccc1)C(=O)CCl)OCc1ccccc1,111
9,OCc1ccc(-c2nn(Cc3ccccc3)c3ccccc23)o1,118
10,COC1=C(OC)C(=O)c2ccccc2C1=O,109
11,CC(=O)O[C@H]1C[C@@H]2CC[C@@H]3[C@H](CC[C@@]4(C)[C@H]3C[C@H]([N+]3(C)CCCCC3)[C@@H]4OC(C)=O)[C@@]2(C)C[C@@H]1[N+]1(C)CCCCC1,121
12,C=CCn1c(=O)c2c(nc(-c3ccc(S(=O)(=O)O)cc3)n2C)n(C)c1=O,128
13,CCCCCCCCCCCCCCCCCC(=O)OC(CC(=O)O)C[N+](C)(C)C (centres undefined),96.1
14,Cn1c(=O)c2[nH]c(-c3ccccc3)nc2n(C)c1=O,124
15,CN(C)c1nc(N)c(C(=O)N=C(N)N)nc1Cl,119
16,OC[C@H]1O[C@@H](n2cnc3c(NCCc4ccccc4)ncnc32)[C@H](O)[C@@H]1O,92.7
17,C=C[C@@]1(C)CC(=O)[C@]2(O)[C@@]3(C)[C@@H](O)CCC(C)(C)[C@@H]3[C@H](O)[C@H](OC(C)=O)[C@@]2(C)O1,107
18,Clc1nccc2c1ccc1ccccc12,109
19,c1ccc2nc(C3=NCCN3)ccc2c1,121
20,O=c1oc(Cl)c(Cl)c2ccccc12,92.9

row,Structure (SMILES),remaining activity [%]
1,c1cnc(N2CCN(Cc3ccc4c(c3)OCO4)CC2)nc1,102
2,CC1CNCCN1S(=O)(=O)c1cccc2cnccc12 (centres undefined),95.7
3,CN(CC[C@@H](Oc1ccc(C(F)(F)F)cc1)c1ccccc1)CC(=O)O,118
4,CC(=O)SCC[N+](C)(C)C,117
5,OC[C@H]1O[C@@H](n2cnc3c(NC4CCCC4)ncnc32)[C@H](O)[C@@H]1O,117
6,CSC(=N)N,123
7,CCN1CCc2nc(N)oc2CC1,119
8,O=C(O)CP(=O)(O)O,89.1
9,COc1ccc2c(c1)c(CC(=O)O)c(C)n2Cc1ccc(F)cc1,101
10,COC(=O)C1=C(C)NC(C)=C(C(=O)OC(C)(C)CN(C)CCC(c2ccccc2)c2ccccc2)C1c1cccc([N+](=O)[O-])c1 (centres undefined),109
11,CSc1ccc(C(=O)c2[nH]c(=O)[nH]c2C)cc1,118
12,CNCCc1cnc(CCC(c2ccccc2)c2ccccc2)[nH]1,110
13,NC(N)=N/N=C/c1c(Cl)cccc1Cl,87.5
14,NCCNS(=O)(=O)c1cccc2c(Cl)cccc12,96.1
15,N[C@@H](Cc1c[nH]c2ccccc12)C(=O)O,91.3
16,Fc1cccc(/C=N/N=C/c2cccc(F)c2)c1,123
17,COc1ccccc1N1CCN(CCN(C(=O)c2ccc(I)cc2)c2ccccn2)CC1,122
18,Oc1ccccc1O,112
19,CC[N+](C)(C)c1cccc(O)c1,86.8
